About 79,000 compounds went through this panel and 15% of them were active in at least one assay; those are over-represented in the sample as a whole. Values without a mark were called inactive. Activity calls are given as the source filed them. Cut-off read from the data, not from the text of the source: active = growth inhibition above about 70%; inactive = the rest.

Consider 21 compounds from PubChem BioAssay (NCI).

A short description of assay [1]: NCI Yeast Anticancer Drug Screen. Data for the rad50 strain (AID 155).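 Note: 0% = growth of vehicle-only cultures of the same strain.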 The following applies: S. cerevisiae rad50 strain growth inhibition; at 50.0 µM; hits give high values. Put shortly:
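Growth of the mutant yeast was measured after compound exposure and referenced to vehicle-treated cultures.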

Assay [2] is described as follows: NCI Yeast Anticancer Drug Screen. Data for the mec2-1 strain (AID 157). Particulars: S. cerevisiae mec2-1 strain, at 50.0 µM, hits give high values. Put shortly: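 Vehicle-treated cultures served as reference for growth inhibition of compound-exposed mec2-1 yeast.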
Assay [3] is described as follows: NCI Yeast Anticancer Drug Screen. Data for the sgs1 mgt1 strain (AID 161).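 Note: 0% = growth of cultures given vehicle only.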 The following applies: S. cerevisiae sgs1 mgt1 strain, at 50.0 µM, hits give high values. In short, it runs like this: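 Inhibition of yeast growth, normalised to vehicle-treated controls, is reported for a strain bearing genetic alterations in DNA damage repair.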
A short description of assay [4]: NCI Yeast Anticancer Drug Screen. Data for the cln2 rad14 strain (AID 165).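 Note: 0% = growth equal to vehicle treated cultures.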 Particulars: S. cerevisiae cln2 rad14 strain, at 50.0 µM, hits give high values. In short, it runs like this: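 Each compound was tested on cln2 rad14 yeast. Inhibition of growth was calculated against vehicle-exposed controls.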
Assay [5] can be described thus: NCI Yeast Anticancer Drug Screen. Data for the bub3 strain (AID 167). Particulars: S. cerevisiae bub3 mutant strain, at 50.0 µM, hits give high values. Put shortly:
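Whole-cell yeast assay. The mutant strain was incubated with compounds, and growth inhibition was determined by comparison with vehicle-treated cells.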

The nature of assay [6]: NCI Yeast Anticancer Drug Screen. Data for the mlh1 rad18 strain (AID 175). The following applies: S. cerevisiae mlh1 rad18 strain growth inhibition; at 50.0 µM; hits give high values. In short, it runs like this: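 Vehicle-treated cultures served as the reference for growth inhibition in a yeast strain carrying DNA damage repair alterations exposed to each compound.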

For `Cc1cc(OC(=O)c2ccccc2)c(C)c(C)c1OC(=O)c1ccccc1`, the growth inhibition is 6.15% in assay [1]; -7.95% in assay [2]; 15.2% in assay [3]; 9.2% in assay [4]; 8.4% in assay [5]; 21.1% in assay [6].
Regarding `O=C(Nc1cc2ccccc2cc1C(=O)O)Nc1cccc2ccccc12`, the growth inhibition in assay [1] was 10.2%; in assay [2] it was 7%; in assay [3], 32.6%; in assay [4] it was 6.2%; in assay [5], 20.1%; in assay [6], 30.3%.
With `CC(=O)Nc1nc(Cl)c2cc[nH]c2n1`, the growth inhibition in assay [1] is -1.05%; in assay [2], 2.5%; in assay [3] it was -5.5%; in assay [4], -10.3%; in assay [5], -11.9%; in assay [6], -11.6%.
Regarding `O=C(CCl)Nc1cc2ccccc2c2ccccc12`, the growth inhibition in assay [1] is 0.65%; in assay [2] it was -23.6%; in assay [3], -10.9%; in assay [4], 1.6%; in assay [5], 9.6%; in assay [6], 8.6%.
In the case of `CNc1c(F)cc(C#N)cc1F`, the growth inhibition in assay [1] is 12.1%; in assay [2], 11.1%; in assay [3], 1.75%; in assay [4] it was 3.8%; in assay [5], 0.75%; in assay [6] it was 10.8%.
Take `CN1NC(=O)SC(=O)c2ccccc2C1=O`: the growth inhibition in assay [1] was -16.4%; in assay [2], 22%; in assay [3], 0.1%; in assay [4], -12.1%; in assay [5] it was 0.15%; in assay [6] it was 0.65%.
As for `O=C1CC2c3ccccc3C(O)(CC1=O)c1ccccc12`, the growth inhibition in assay [1] was 16.2%; in assay [2] it was 6.7%; in assay [3], 11.7%; in assay [4], 15.2%; in assay [5] it was -16.6%; in assay [6] it was 19.2%.
In the case of `CC1=C(C(=O)CC(=O)C(=O)Nc2ccc(Cl)cc2Cl)Sc2ccccc2N1`, the growth inhibition in assay [1] is -5.65%; in assay [2], -11.2%; in assay [3] it was -20.1%; in assay [4] it was -6.1%; in assay [5], 2.55%; in assay [6], 3.45%.
`CC(C)C12Cc3c(ccc4ccccc34)OC1(C)Oc1ccc3ccccc3c1C2` (stereo unspecified): the growth inhibition in assay [1] is 18.6%; in assay [2], -17.4%; in assay [3], -13.5%; in assay [4], 20.1%; in assay [5], -6.8%; in assay [6], 7.05%.
With `O=C(Nc1cccc2ccccc12)Oc1ccc(Br)cc1Br`, the growth inhibition in assay [1] was 84.1% (active); in assay [2], 71.2% (active); in assay [3], 93.3% (active); in assay [4], 30.2%; in assay [5], 54.1%; in assay [6], 92.7% (active).
On to `O=C(NC1C2CC3CC(C2)CC1C3)c1cc(/C=C/c2ccccc2)[nH]c(=S)n1` (stereo unspecified), for which the growth inhibition in assay [1] is 15.1%; in assay [2], 2.35%; in assay [3], 13.1%; in assay [4], 12.2%; in assay [5], -2.25%; in assay [6] it was 14.3%.
Take `CC(C)OC(=O)Nc1ccc(F)c(F)c1`: the growth inhibition in assay [1] was 24.9%; in assay [2] it was -16.8%; in assay [3], 2.6%; in assay [4], -2.8%; in assay [5] it was 6.85%; in assay [6] it was 20.1%.
As to `CCCCCCCCCC(CCCCCCCC(=O)O)NC(C)=O` (stereo unspecified), the growth inhibition in assay [1] was 32.3%; in assay [2] it was 16.6%; in assay [3] it was 7.45%; in assay [4], 32.5%; in assay [5] it was -18.1%; in assay [6], 1.05%.
For the compound `CC/C(=N/Nc1cn[nH]c(=O)c1Cl)c1ccccc1`, the growth inhibition in assay [1] is 4.6%; in assay [2], -0.6%; in assay [3], -0.5%; in assay [4], -35.6%; in assay [5], 19%; in assay [6] it was -1.5%.
Take `Cc1c([N+](=O)[O-])cc(C(C)C)c(O)c1[N+](=O)[O-]`: the growth inhibition is 14.8% in assay [1]; 25.3% in assay [2]; 27.9% in assay [3]; -6% in assay [4]; -9.5% in assay [5]; 66.2% in assay [6].
As for `CC[N+](C)(CC)CCOC(=O)C(c1ccccc1)C(O)C1CCCCC1` (stereo unspecified), the growth inhibition in assay [1] was 29.8%; in assay [2], -5.45%; in assay [3], 3.8%; in assay [4] it was 17.3%; in assay [5], -0.3%; in assay [6], 8.75%.
On to `C=CCOC(=O)CC(=O)OCC=C`, for which the growth inhibition in assay [1] is 0.6%; in assay [2], 1.7%; in assay [3], 0.35%; in assay [4], -4%; in assay [5], 3.05%; in assay [6] it was -5.9%.
`CC(C)(C)OC(=O)NC(C)(C)C(=O)NCCC(=O)O`: the growth inhibition in assay [1] is 0%; in assay [2], -70%; in assay [3], -1.8%; in assay [4], 3.35%; in assay [5] it was -15.2%; in assay [6] it was -13.5%.
As to `C[N+](C)([O-])Cc1cccc(NC(=O)c2ccc(C(=O)Nc3cccc(C[N+](C)(C)[O-])c3)cc2)c1`, the growth inhibition in assay [1] was -4.3%; in assay [2] it was 1.25%; in assay [3] it was -8.2%; in assay [4] it was 1.3%; in assay [5], -12.8%; in assay [6], -7.95%.
For `COc1cc(OC)c2c(c1)OC(c1ccccc1)CC2=O` (stereo unspecified), the growth inhibition is -3.3% in assay [1]; 3.05% in assay [2]; -18.2% in assay [3]; 2.25% in assay [4]; 13.8% in assay [5]; 11.8% in assay [6].
Regarding `CC(NC(=O)NCCCl)c1cccc2ccccc12` (stereo unspecified), the growth inhibition is -7.25% in assay [1]; -1.25% in assay [2]; -2.4% in assay [3]; 44.2% in assay [4]; -8.25% in assay [5]; 5.15% in assay [6].
